Calls of active or inactive are those of the source. How the source made its calls: active means hit-call score of the fitted dose curve at least 0.9, where 1 is the maximum; inactive means score below 0.9.
Test: UKN5_HCS_SBAD2_cell_viability: Viability Assessment in the University of Konstanz (UKN) Leist Lab Neurite Outgrowth Assay in human iPSC-derived immature Dorsal Root Ganglia Neurons (UKN5) (AID 2284056)
Method in brief: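 iPSC-derived immature peripheral neurons (SBAD2) seeded on Matrigel with CHIR99021, SU5402 and DAPT, dosed 1 h later for 24 h. Viability from Hoechst H-33342 and calcein-AM live staining, high-content imaging; bidirectional fit versus DMSO.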

SMILES	outcome
CC1=C(/C=C/C(C)=C/C=C/C(C)=C/C(=O)O)C(C)(C)CCC1	inactive
CN1CCC[C@H]1c1cccnc1	inactive

Reference: PubChem BioAssay (EPA / NIEHS)
